# Measured values taken from PubChem BioAssay (EPA / NIEHS).
# Records with an inconclusive call do not appear. Calls of active or inactive are those of the source. Rule for the calls: active = hit-call score of the fitted dose curve at least 0.9, where 1 is the maximum; inconclusive = response in the unintended direction; inactive = score below 0.9.
# What was measured:
# [1] = biological target: rat Histamine Receptor (H3), Hrh3 (gene 85268) (UniProt Q9QYN8); assay: NVS_GPCR_rH3: NovaScreen (NVS) G Protein-Coupled Receptor Assay for rat Histamine Receptor (H3) (AID 2283303)
# In short: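 Rat forebrain membranes incubated 1 h with compound; radioligand displacement measured by filter-based scintillation counting. Single-concentration duplicates at 25 µM, then concentration-response up to 50 µM, relative to DMSO.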
# [2] = biological target: guinea pig Serotonin, 5-Hydroxytryptamine Receptor 4 (5HT4), HTR4 (gene 100135548) (UniProt O70528); assay: NVS_GPCR_g5HT4: NovaScreen (NVS) G Protein-Coupled Receptor Assay for guinea pig Serotonin, 5-Hydroxytryptamine Receptor 4 (5HT4) (AID 2283294)
# In short: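 Guinea pig striatal membranes; radioligand competitive displacement, filtration and scintillation counting after 1 h. Primary screen in duplicate at 25 uM; actives then tested in concentration series; loss of binding signal fitted relative to DMSO.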
# [3] = biological target: rat Adrenergic, Alpha 1A Receptor (Adra1A), Adra1a (gene 29412) (UniProt P43140); assay: NVS_GPCR_rAdra1A: NovaScreen (NVS) G Protein-Coupled Receptor Assay for rat Adrenergic, Alpha 1A Receptor (Adra1A) (AID 2283296)
# Protocol: NVS_GPCR_rAdra1A is a biochemical, single-readout assay that uses extracted gene-proteins from Rat cortical membranes (pretreated with chlorethyl clonidine-CEC) in a tissue-based cell-free assay. Measurements were taken 1 hour after chemical dosing in a 48-well plate.NVS_GPCR_rAdra1A is one of one assay component(s) measured or calculated from the NVS_GPCR_rAdra1A assay. It is designed to make measurements of radioligand binding, a form of binding reporter, as detected with scintillation counting signals by Filter-based radiodetection technology.Data from the assay component NVS_GPCR_rAdra1A was analyzed into 1 assay endpoint. This assay endpoint, NVS_GPCR_rAdra1A, was analyzed in the positive analysis fitting direction relative to DMSO as the negative control and baseline of activity. Using a type of binding reporter, loss-of-signal activity can be used to understand changes in the binding as they relate to the gene Adra1a. Furthermore, this assay endpoint can be referred to as a primary readout, because the performed assay has only produced 1 assay endpoint. To generalize the intended target to other relatable targets, this assay endpoint is annotated to the gpcr intended target family, where the subfamily is rhodopsin-like receptor.
# Binding assays used specific radioligands (tritiated, iodinated) with non-radioactive competitive displacement ligands in agonist or antagonist protocols (as indicated) and various reference compounds and inhibitors to titrate specific binding to receptors and transporters. Most enzyme assays (CYPs, kinases, phosphatases, proteases, HDACs) used recombinant protein and specific substrates (fluorescence mostly, some colorimetric and radioactive) and inhibitors, followed by a biochemical separation of substrate and product. All assays for the biochemical HTS were initially run in duplicate at a single concentration (10 uM for CYP450 assays and 25 uM for all others). […] Each assay was run with positive and negative controls, and concurrent controls on every plate. The follow-up (secondary) screen tested active chemical-pairs in concentration series, as well as a few additional assays not tested in the primary screen, some selected negative inactives, and several cases re-run in the concentration series for confirmatory purposes.
# [4] = biological target: rat Adrenergic Receptor, Alpha 2 (Adra2), Non-selective Binding, Adra2a (gene 25083) (UniProt P22909); assay: NVS_GPCR_rAdra2_NonSelective: NovaScreen (NVS) G Protein-Coupled Receptor Assay for rat Adrenergic Receptor, Alpha 2 (Adra2), Non-selective Binding (AID 2283299)
# In short: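 Rat cortical membranes, radioligand competitive displacement read by filter-based scintillation counting 1.25 hours after dosing. Primary screen in duplicate at 25 uM; actives followed up in concentration series.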
# Adra2b (gene 24174) = Adra2b (gene 24174) (UniProt P19328); assay: NVS_GPCR_rmAdra2B: NovaScreen (NVS) G Protein-Coupled Receptor Assay for hybird cells Adrenergic, Alpha 2B Receptor (Adra2B) (AID 2283306)
# In short: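 Radioligand filter-binding assay on membrane proteins from neuroglioma/blastoma hybrid cells (rodent), 1 h after dosing; scintillation counting, loss of signal vs DMSO. Primary screen in duplicate at 25 uM, actives then run in concentration series.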
# [5] = biological target: rat Neurokinin-1 Receptor (NK1), Tacr1 (gene 24807) (UniProt P14600); assay: NVS_GPCR_rNK1: NovaScreen (NVS) G Protein-Coupled Receptor Assay for rat Neurokinin-1 Receptor (NK1) (AID 2283309)
# In short: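 Rat submaxillary gland membranes; radioligand displacement read by filter-based scintillation counting after 1 h. Primary screen in duplicate at 25 uM; actives retested in concentration series; loss of binding fitted versus DMSO.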
# [6] = biological target: rat Adrenergic Receptor, Beta (Adrb), Non-selective Binding, Adrb1 (gene 24925) (UniProt P18090); assay: NVS_GPCR_rAdrb_NonSelective: NovaScreen (NVS) G Protein-Coupled Receptor Assay for rat Adrenergic Receptor, Beta (Adrb), Non-selective Binding (AID 2283298)
# In short: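 Non-selective beta-adrenergic radioligand binding in rat cortical membranes, 1 h incubation, filter-based scintillation read-out. Primary screen 25 uM in duplicate; hits retested in concentration-response up to 50 uM, DMSO baseline.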
# [7] = system: rat Adrenergic, Alpha 1B Receptor (Adra1B), gene 24173; assay: NVS_GPCR_rAdra1B: NovaScreen (NVS) G Protein-Coupled Receptor Assay for rat Adrenergic, Alpha 1B Receptor (Adra1B) (AID 2283297)
# In short: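 Rat liver membranes, radioligand displacement with filter-based scintillation detection, 1 h incubation. Primary screen in duplicate at 25 uM; actives retested in concentration series; activity relative to DMSO.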
# [8] = biological target: rat Gamma-Aminobutyric Acid Type B Receptor (GABBR), Gabbr1 (gene 81657) (UniProt Q9Z0U4); assay: NVS_GPCR_rGABBR: NovaScreen (NVS) G Protein-Coupled Receptor Assay for rat Gamma-Aminobutyric Acid Type B Receptor (GABBR) (AID 2283301)
# In short: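 Radioligand displacement on rat cortical membranes, 1 h, filter-based scintillation counting. Primary screen at 25 uM in duplicate; compounds passing threshold re-tested in concentration-response up to 50 uM; loss of binding fitted against DMSO.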
# [9] = biological target: rat Serotonin, 5-Hydroxytryptamine Receptor (5HT), Non-Selective Binding, Htr1a (gene 24473) (UniProt P19327); assay: NVS_GPCR_r5HT_NonSelective: NovaScreen (NVS) G Protein-Coupled Receptor Assay for rat Serotonin, 5-Hydroxytryptamine Receptor (5HT), Non-Selective Binding (AID 2283295)
# In short: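 Radioligand displacement on rat cortical membranes, 1 h incubation, filter-based scintillation counting. Primary duplicates at 25 uM, actives retested in concentration series; loss of signal fitted against DMSO as baseline.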
# Chain of rat Adrenergic Receptor, Beta (Adrb), Non-selective Binding, Adrb1 (gene 24925) (P18090 whole entry, looked up): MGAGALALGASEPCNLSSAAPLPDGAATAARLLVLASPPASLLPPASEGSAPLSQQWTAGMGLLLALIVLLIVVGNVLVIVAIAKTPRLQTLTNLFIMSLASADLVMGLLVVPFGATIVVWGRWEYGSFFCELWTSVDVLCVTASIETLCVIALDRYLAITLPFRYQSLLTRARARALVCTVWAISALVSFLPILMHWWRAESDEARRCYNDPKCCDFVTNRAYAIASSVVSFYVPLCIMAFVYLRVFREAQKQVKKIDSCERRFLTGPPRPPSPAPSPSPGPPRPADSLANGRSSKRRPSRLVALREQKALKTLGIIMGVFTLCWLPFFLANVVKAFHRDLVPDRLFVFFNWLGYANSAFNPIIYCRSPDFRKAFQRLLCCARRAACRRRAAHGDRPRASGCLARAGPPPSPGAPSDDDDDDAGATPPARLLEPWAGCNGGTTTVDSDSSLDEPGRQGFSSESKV
# Chain of rat Adrenergic Receptor, Alpha 2 (Adra2), Non-selective Binding, Adra2a (gene 25083) (P22909 whole entry, looked up): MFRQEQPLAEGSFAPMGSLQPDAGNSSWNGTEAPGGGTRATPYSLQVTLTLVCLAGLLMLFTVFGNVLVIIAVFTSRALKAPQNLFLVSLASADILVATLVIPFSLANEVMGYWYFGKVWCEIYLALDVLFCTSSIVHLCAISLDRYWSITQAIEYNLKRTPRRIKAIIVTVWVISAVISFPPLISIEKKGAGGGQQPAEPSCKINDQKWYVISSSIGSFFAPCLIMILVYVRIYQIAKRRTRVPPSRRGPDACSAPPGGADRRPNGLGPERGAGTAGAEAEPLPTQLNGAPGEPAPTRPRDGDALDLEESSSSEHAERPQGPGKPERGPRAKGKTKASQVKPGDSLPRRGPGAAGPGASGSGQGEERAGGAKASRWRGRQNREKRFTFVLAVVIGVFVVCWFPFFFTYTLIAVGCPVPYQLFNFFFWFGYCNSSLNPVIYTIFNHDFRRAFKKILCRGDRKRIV
# Chain of guinea pig Serotonin, 5-Hydroxytryptamine Receptor 4 (5HT4), HTR4 (gene 100135548) (O70528 whole entry, looked up): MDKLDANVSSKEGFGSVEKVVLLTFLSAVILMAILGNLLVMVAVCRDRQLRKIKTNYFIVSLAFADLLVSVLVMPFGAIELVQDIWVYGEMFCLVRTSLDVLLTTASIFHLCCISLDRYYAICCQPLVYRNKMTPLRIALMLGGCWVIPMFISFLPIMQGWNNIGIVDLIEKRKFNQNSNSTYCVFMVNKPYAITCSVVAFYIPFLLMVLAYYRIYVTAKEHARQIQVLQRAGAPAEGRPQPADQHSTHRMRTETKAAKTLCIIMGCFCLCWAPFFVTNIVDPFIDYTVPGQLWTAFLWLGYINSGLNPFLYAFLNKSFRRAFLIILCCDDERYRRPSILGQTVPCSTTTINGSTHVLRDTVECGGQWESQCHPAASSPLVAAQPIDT
# Chain of rat Serotonin, 5-Hydroxytryptamine Receptor (5HT), Non-Selective Binding, Htr1a (gene 24473) (P19327 whole entry, looked up): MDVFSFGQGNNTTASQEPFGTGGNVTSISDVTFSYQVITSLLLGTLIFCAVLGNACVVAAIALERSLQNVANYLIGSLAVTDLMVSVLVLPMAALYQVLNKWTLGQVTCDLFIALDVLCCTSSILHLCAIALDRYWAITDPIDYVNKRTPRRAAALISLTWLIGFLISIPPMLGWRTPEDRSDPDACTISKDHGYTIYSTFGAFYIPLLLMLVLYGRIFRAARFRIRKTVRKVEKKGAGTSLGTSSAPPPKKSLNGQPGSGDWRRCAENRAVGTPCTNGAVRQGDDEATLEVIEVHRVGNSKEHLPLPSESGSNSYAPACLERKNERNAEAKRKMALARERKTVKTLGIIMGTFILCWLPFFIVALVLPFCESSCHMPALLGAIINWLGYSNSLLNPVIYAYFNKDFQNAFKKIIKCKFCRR
# Chain of rat Gamma-Aminobutyric Acid Type B Receptor (GABBR), Gabbr1 (gene 81657) (Q9Z0U4 whole entry, looked up): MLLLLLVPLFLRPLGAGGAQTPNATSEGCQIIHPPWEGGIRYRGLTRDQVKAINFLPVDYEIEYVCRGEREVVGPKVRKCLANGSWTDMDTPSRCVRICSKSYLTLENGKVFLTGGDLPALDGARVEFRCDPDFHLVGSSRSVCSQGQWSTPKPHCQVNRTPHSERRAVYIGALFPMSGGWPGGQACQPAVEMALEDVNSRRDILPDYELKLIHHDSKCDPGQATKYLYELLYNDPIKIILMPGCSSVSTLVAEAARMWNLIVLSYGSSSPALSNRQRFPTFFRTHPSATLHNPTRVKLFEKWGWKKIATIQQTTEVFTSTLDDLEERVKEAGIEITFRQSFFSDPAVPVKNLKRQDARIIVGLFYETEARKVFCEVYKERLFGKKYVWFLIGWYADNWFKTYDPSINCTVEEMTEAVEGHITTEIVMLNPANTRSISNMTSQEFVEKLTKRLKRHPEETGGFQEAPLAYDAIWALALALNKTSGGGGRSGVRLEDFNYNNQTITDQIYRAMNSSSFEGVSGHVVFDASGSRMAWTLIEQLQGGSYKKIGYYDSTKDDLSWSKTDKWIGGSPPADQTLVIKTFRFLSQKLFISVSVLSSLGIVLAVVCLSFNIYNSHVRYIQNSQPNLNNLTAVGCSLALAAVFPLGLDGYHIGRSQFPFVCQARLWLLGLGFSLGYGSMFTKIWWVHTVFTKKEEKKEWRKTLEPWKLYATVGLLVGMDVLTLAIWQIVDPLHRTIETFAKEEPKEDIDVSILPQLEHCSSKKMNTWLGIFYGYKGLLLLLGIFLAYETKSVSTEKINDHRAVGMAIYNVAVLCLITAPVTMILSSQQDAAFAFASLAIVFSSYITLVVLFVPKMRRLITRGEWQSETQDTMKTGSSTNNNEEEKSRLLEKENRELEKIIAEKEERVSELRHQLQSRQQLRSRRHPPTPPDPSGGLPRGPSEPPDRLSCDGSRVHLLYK
# Chain of rat Adrenergic, Alpha 1A Receptor (Adra1A), Adra1a (gene 29412) (P43140 whole entry, looked up): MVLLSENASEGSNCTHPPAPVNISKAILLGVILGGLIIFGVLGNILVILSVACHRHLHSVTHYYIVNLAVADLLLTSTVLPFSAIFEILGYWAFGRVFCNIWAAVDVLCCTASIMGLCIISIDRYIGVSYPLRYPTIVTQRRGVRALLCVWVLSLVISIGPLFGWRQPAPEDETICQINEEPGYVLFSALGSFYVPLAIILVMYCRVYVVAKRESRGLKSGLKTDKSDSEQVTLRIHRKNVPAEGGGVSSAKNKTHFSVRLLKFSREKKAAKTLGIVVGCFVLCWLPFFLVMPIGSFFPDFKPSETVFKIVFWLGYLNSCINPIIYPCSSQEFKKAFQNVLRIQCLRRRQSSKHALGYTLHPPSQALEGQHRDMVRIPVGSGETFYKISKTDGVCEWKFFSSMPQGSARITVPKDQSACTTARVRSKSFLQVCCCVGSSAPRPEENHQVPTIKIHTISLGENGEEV
# Chain of Adra2b (gene 24174) (P19328 whole entry, looked up): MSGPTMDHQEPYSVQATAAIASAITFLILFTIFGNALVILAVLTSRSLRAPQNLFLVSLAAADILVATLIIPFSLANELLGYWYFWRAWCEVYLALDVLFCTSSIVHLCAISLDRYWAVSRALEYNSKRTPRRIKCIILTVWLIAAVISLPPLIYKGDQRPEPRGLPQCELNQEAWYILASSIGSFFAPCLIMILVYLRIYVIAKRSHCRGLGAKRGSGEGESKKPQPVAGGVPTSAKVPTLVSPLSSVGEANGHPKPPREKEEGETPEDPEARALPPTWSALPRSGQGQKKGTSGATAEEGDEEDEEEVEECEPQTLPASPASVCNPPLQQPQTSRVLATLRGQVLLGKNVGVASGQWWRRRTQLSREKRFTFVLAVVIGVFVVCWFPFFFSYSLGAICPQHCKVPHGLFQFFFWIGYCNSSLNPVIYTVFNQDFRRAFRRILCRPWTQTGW
# Chain of rat Neurokinin-1 Receptor (NK1), Tacr1 (gene 24807) (P14600 whole entry, looked up): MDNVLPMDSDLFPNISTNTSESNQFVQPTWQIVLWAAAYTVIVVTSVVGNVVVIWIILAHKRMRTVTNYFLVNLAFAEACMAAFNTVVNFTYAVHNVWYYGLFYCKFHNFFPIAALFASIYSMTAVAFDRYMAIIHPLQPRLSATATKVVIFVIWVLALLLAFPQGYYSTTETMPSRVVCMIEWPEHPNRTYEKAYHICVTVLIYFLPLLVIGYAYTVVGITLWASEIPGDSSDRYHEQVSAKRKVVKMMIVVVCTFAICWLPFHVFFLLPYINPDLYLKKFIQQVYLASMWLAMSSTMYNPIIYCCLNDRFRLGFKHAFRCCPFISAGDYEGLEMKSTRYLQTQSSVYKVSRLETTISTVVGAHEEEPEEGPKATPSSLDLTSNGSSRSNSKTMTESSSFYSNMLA
# Chain of rat Histamine Receptor (H3), Hrh3 (gene 85268) (Q9QYN8 whole entry, looked up): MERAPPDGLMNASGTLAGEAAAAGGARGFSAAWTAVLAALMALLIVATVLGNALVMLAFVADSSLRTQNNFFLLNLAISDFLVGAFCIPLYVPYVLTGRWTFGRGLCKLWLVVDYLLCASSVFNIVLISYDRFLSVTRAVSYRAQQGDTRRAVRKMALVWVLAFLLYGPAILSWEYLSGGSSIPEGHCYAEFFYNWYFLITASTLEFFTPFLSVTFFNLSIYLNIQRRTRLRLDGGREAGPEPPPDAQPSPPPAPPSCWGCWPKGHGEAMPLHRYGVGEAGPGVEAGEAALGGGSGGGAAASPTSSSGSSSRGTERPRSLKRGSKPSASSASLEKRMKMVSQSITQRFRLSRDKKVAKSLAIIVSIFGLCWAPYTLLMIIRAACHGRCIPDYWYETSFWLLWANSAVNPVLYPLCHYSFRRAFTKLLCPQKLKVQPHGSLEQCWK
smiles,measurement,setting,value
CN(C)c1ccc(N=NS(=O)(=O)O)cc1,AC50,[1],14.6 µM (active)
CCN(C(=O)c1cc(C)cc(OC[C@H](C)Nc2ccncc2)c1)C(C)C,AC50,[2],3.35 µM (active)
same,AC50,[3],7.54 µM (active)
same,AC50,[4],4.14 µM (active)
same,AC50,[1],2.93 µM (active)
same,AC50,Adra2b (gene 24174),8.19 µM (active)
COc1ccc(-n2nc(C(F)F)cc2-c2ccc(S(C)=O)cc2)cc1 (stereo unspecified),outcome,Adra2b (gene 24174),inactive
same,AC50,[5],25 µM (active)
CC(=O)OCCC(C)C,outcome,[4],inactive
Cc1ccc(O)cc1,outcome,[6],inactive
Oc1ccc2c(c1)-c1ccccc1C2,AC50,[2],6.87 µM (active)
COCCOc1cc2cc(C(=O)NC3CCN(C(C)C)CC3)n(CC(=O)Nc3ccc(Cl)cn3)c2cn1,AC50,[3],14.7 µM (active)
same,AC50,[7],15.3 µM (active)
same,AC50,[4],10.1 µM (active)
same,AC50,[1],12.6 µM (active)
CCc1cc(SCc2sc(-c3ccc(C(F)(F)F)cc3)nc2CN2CCN(c3ccc(OC)cc3)CC2)ccc1OCC(=O)O,outcome,[7],inactive
same,outcome,[8],inactive
CC1=CC(=O)CC(C)(C)C1,outcome,[6],inactive
Cc1[nH]cnc1C[C@H]1CCc2c(C)c3ccccc3n2C1=O,AC50,[2],6.64 µM (active)
same,AC50,[9],4.63 µM (active)
same,AC50,[3],8.9 µM (active)
same,AC50,[7],11.9 µM (active)
same,AC50,[6],4.78 µM (active)
same,outcome,[1],inactive
same,AC50,Adra2b (gene 24174),3.68 µM (active)
same,outcome,[5],inactive
CCC(C)(C)C(=O)O[C@H]1C[C@@H](C)C=C2C=C[C@H](C)[C@H](CC[C@@H]3C[C@@H](O)CC(=O)O3)[C@H]21,outcome,[4],inactive
CCCCCCc1ccc(O)cc1O,AC50,[2],36.6 µM (active)
O=C(O)CC(O)C(=O)O (stereo unspecified),outcome,[9],inactive
CCn1nc(Cc2ccccc2)cc1C1CCN(C[C@H]2C[C@H](N(C)[C@@H](C(=O)O)C(C)C)C[C@@H]2c2cccc(F)c2)CC1,AC50,[2],25 µM (active)
same,outcome,[6],inactive
O=c1[nH]c2ccc(S(=O)CCN3CCC(Cc4ccc(F)cc4)CC3)cc2o1 (stereo unspecified),AC50,[9],5.88 µM (active)
same,AC50,[3],3.25 µM (active)
same,AC50,[7],3.46 µM (active)
same,outcome,[6],inactive
same,AC50,[4],1.88 µM (active)
same,AC50,Adra2b (gene 24174),0.609 µM (active)
CC1(C)C(=O)N(Br)C(=O)N1Br,AC50,[9],17.1 µM (active)
O=C(O)CCN(C1(C(=O)NO)CCCC1)S(=O)(=O)c1ccc(Oc2ccc(F)cc2)cc1,outcome,Adra2b (gene 24174),inactive
CNS(=O)(=O)c1cc(C(=O)N2CCC(CCN3C4CCC3CC(n3c(C)nc5ccccc53)C4)(c3cccc(F)c3)CC2)c(Cl)cc1F (stereo unspecified),outcome,[2],inactive
same,outcome,[9],inactive
same,AC50,[3],14.9 µM (active)
same,AC50,[7],2.1 µM (active)
same,AC50,[1],1.85 µM (active)
same,AC50,Adra2b (gene 24174),7.6 µM (active)
same,AC50,[5],25 µM (active)
CCOc1cccc(-n2cc(C(=O)N3CCN(c4cc(C(=O)O)c5ccccc5c4)CC3)nc2-c2ccc(C)cc2)c1,AC50,[5],14.8 µM (active)
COc1cccc(-c2ccc(/C=C\CN3CCCCCC3)cc2Cl)c1,AC50,[2],12.1 µM (active)
same,outcome,[3],inactive
same,AC50,[7],18.7 µM (active)
same,AC50,[4],2.99 µM (active)
same,AC50,[1],10.1 µM (active)
same,AC50,Adra2b (gene 24174),4.39 µM (active)
CCOC(=O)CC(CC(=O)OCC)(OC(C)=O)C(=O)OCC,outcome,[5],inactive
CCOC(=O)c1ccc(C2CCC(NC[C@H](O)COc3ccc(O)c(NS(C)(=O)=O)c3)CC2)cc1 (stereo partly specified),AC50,[2],2.57 µM (active)
same,AC50,[3],11.5 µM (active)
same,AC50,[6],8.67 µM (active)
same,AC50,[1],23.4 µM (active)
same,AC50,Adra2b (gene 24174),23.4 µM (active)
same,outcome,[5],inactive
Cn1c(=O)cc(Oc2ccc(F)cc2F)c2cnc(NCC(C)(C)O)nc21,AC50,[5],20.3 µM (active)
CC[C@H]1CC[C@H](NCc2cc3c(cc2OC)[C@H]2C[C@H]2C(=O)N3C)[C@H](c2ccccc2)N1,AC50,[2],14.2 µM (active)
same,AC50,[7],17.2 µM (active)
same,AC50,[4],13.3 µM (active)
same,outcome,[8],inactive
same,AC50,[1],15 µM (active)
same,AC50,Adra2b (gene 24174),12.3 µM (active)
same,AC50,[5],0.296 µM (active)
CCCCCCCCCCCCCCCO,outcome,[7],inactive
CCCCC(CC)COC(=O)CCCCCCCCC(=O)OCC(CC)CCCC (stereo unspecified),outcome,[5],inactive
CNCc1ccc(NC(=O)c2c[nH]c3c2C(=O)CCC3)cc1,outcome,[8],inactive
same,outcome,Adra2b (gene 24174),inactive
Nc1ccc(Nc2ccccc2)cc1,AC50,[2],31.6 µM (active)
same,AC50,[7],40.6 µM (active)
same,AC50,[4],25 µM (active)
same,AC50,[1],16.9 µM (active)
Cn1cnc([N+](=O)[O-])c1Sc1ncnc2nc[nH]c12,outcome,[7],inactive
CCOC(=O)COc1ccc2c(c1)CC(NCC(O)c1cccc(Cl)c1)CC2 (stereo unspecified),outcome,[9],inactive
same,AC50,Adra2b (gene 24174),11.2 µM (active)
CCCN(C1CCN(C(=O)C2CCNCC2)CC1)[C@@H]1CCc2ccc(OC)cc2C1,AC50,[2],8.99 µM (active)
same,AC50,[9],25 µM (active)
same,AC50,[7],12.8 µM (active)
same,AC50,[6],18.3 µM (active)
same,AC50,[1],0.914 µM (active)
same,AC50,Adra2b (gene 24174),7.66 µM (active)
same,outcome,[5],inactive
